Bioassay records from PubChem BioAssay.
Compounds with a hit are over-represented: about 5.4% of the library has one in this group of screens.
Calb FLC: C. albicans growth inhibition with fluconazole, primary screen, CaCi-2 strain, Alamar Blue fluorescence | C. albicans CaCi-2 (fluconazole-resistant clinical isolate) + fluconazole, 48 h | growth inhibition, % (no concentration beside the values) | 300,000 compounds, 0.57% hits;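 active = growth inhibition above about 58% in most replicates, limit read from the data, passing the limit was not always enough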;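 note: all wells also contain fluconazole at 8 µg/ml as a sub-toxic cotreatment; 0% = median of DMSO wells and 100% = median of geldanamycin control wells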
Beta cell apopt: inhibitors of cytokine-induced beta cell apoptosis, primary screen, luminescence. AID 435005, 2010. INS-1E cytokine-induced death, ATP luminescence, 48 h; percent of positive-control rescue, neutral wells zero. 300,000 compounds, 0.8% hits. protection from apoptosis, % (concentration not given with the values);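 active = Every replicate reaches about 75%, or at least half do and their mean reaches it too, limit read from the data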;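 note: 0% = cytokine-treated negative control wells and 100% = positive control rescue; higher means more ATP so stronger rescue from cytokine killing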
CSC inhib: cancer stem cell viability inhibitors, primary screen, luminescence | cancer stem cell-like cells viability | inhibition, % at 7.5 µM | 300,000 compounds, 1.1% hits | AID 2717, 2010; in the data active = inhibition above about 75%; tested in HMLE shEcad cells
Mdm2-MdmX inh: inhibitors of human Mdm2-MdmX association, primary screen, cell-based, luminescence, split luciferase, SaOS-2, uHTS; SaOS-2 split-luciferase Mdm2/MdmX complementation; inhibition, % at 8 µM; 330,000 compounds, 3% hits; AID 485346, 2010;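 active = inhibition of at least 50% at 8 µM in the primary screen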
SKKanGAS inh: S. pyogenes SKKanGAS growth inhibitors in kanamycin, primary screen, streptokinase expression inhibitor project, SKKanGAS strain, BacTiter-Glo luminescence; 6 h; inhibition, % at 7.5 µM; 300,000 compounds, 1.3% hits; AID 1662, 2009;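 active = mean replicate score, as percent of positive control median, at least 50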;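 note: strain carries kanamycin resistance gene driven by streptokinase promoter and grows in 40 µg/ml kanamycin; loss of luminescence reflects streptokinase promoter inhibition or plain growth inhibition; 0% = median of DMSO wells and 100% = positive control at its reference dose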
MPTP block: mitochondrial permeability transition pore inhibitors, primary screen, biochemical, isolated mouse mitochondria, absorbance. Ca2+ swelling absorbance, 30 min. inhibition, % at 10 µM. 360,000 compounds, 1.4% hits;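 active = inhibition of 50% or more, scaled per plate between neutral and stimulator controls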;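 note: 0% = DMSO wells given calcium and 100% = 1 mM EGTA wells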
Mdm2 MdmX conf: Mdm2-MdmX complex disruptors, retested hits, confirmation, luminescence, single concentration | Mdm2-MdmX binding, luminescent assay | AID 489028, 2010 | shares compounds with Mdm2-MdmX inh | inhibition, % at 8 µM | 10,000 compounds, 55% hits; in the data active = inhibition above about 40%
FLuc counter: full-length luciferase signal inhibition, confirmation, counter-screen for Mdm2/MdmX interaction inhibitor project, cell-based, single concentration, SaOS-2; SaOS-2 full-length luciferase counterscreen, luminescence; inhibition, % at 8 µM; 6,200 compounds, 77% hits; shares compounds with Mdm2-MdmX inh;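 active = mean inhibition at 8 µM reaching about 37%, which flags the compound as non-specific, limit read from the data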;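 note: p53-null SaOS-2 cells with luciferase driven by a doxycycline-inducible promoter; compound on cells about two nights before reading with doxycycline added after day one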
* = called active by the depositor.

`Brc1ccccc1-c1nnc2sc(-c3ccc4c(c3)OCCO4)nn12` gave Calb FLC 62, Beta cell apopt 9, CSC inhib 52, Mdm2-MdmX inh 51*, SKKanGAS inh 8, MPTP block 2, Mdm2 MdmX conf 62* and FLuc counter 61*.
Cc1ccc(-c2cccc(-c3cc(=O)oc4ccc(C(C)(C)C)cc34)c2)cc1 was read as Mdm2-MdmX inh 5 and MPTP block 2.
O=[N+]([O-])c1cccnc1S(=O)(=O)c1ccccc1 was read as Calb FLC 92*, Beta cell apopt 65, CSC inhib 16, Mdm2-MdmX inh 92*, SKKanGAS inh 4, MPTP block 0, Mdm2 MdmX conf 65* and FLuc counter 58*.
Screening O=C(c1cnn(C(=O)c2ccco2)c1)c1cc(F)ccc1O returned Beta cell apopt -6, CSC inhib 5, Mdm2-MdmX inh 29 and MPTP block -3.
`COc1ccc(OCc2cc(=O)[nH]c3ccccc23)cc1` gave Calb FLC 52, Beta cell apopt 3, CSC inhib 6, Mdm2-MdmX inh 10, SKKanGAS inh 2 and MPTP block 0.
COc1ccc(O)c(/C=N/NC(=O)c2ccc(OCc3cccc(Br)c3)cc2)c1 was read as Calb FLC 63*, Beta cell apopt 93*, CSC inhib 91*, Mdm2-MdmX inh 68*, SKKanGAS inh 11, MPTP block 8, Mdm2 MdmX conf 69* and FLuc counter 33.
Screening Cc1cccc(Nc2ncnc3ccc(Br)cc23)c1 returned Calb FLC 15, Beta cell apopt 5, CSC inhib 32, Mdm2-MdmX inh 76*, SKKanGAS inh 0, MPTP block 8, Mdm2 MdmX conf 59* and FLuc counter 26.
For O=c1c2ccccc2nc(/C=C/c2cc(Br)ccc2O)n1CCCO the results were Calb FLC 6, Beta cell apopt -13, CSC inhib 52, Mdm2-MdmX inh 89*, SKKanGAS inh 16, MPTP block 0, Mdm2 MdmX conf 74* and FLuc counter 27.
Screening O=C(CSc1nnc(-c2ccco2)n1Cc1ccco1)N1CCOCC1 returned Calb FLC 2, Beta cell apopt 2, CSC inhib -2, Mdm2-MdmX inh 0, SKKanGAS inh 3 and MPTP block 0.
Screening c1ccc(COn2c(-c3ccccc3)nc3c2CCc2nonc2-3)cc1 returned Calb FLC -2, Beta cell apopt 12, CSC inhib -8, Mdm2-MdmX inh -29, SKKanGAS inh 1 and MPTP block 3.
Screening O=C(Nc1ccc(Cl)c(Cl)c1)c1ccccc1 returned Beta cell apopt 3, CSC inhib 11, Mdm2-MdmX inh -167 and MPTP block 16.
Screening COc1ccc(S(=O)(=O)N2CCCCCC2)cc1C(=O)N(C)Cc1ccc(OC)c(OC)c1OC returned Calb FLC -4, Beta cell apopt 0, CSC inhib -11, Mdm2-MdmX inh 26, SKKanGAS inh -6 and MPTP block 0.
